Test results from PubChem BioAssay AID425 (Sanford-Burnham Center for Chemical Genomics, 2006).
Several values for one entry are separate records, joined by “and”; a condition that tells them apart may be missing. Identical values can stand only once. Out of some 110,000 compounds screened, about 190 (0.17%) were called active. Rule as the data show it: active = inhibition above about 50%; inactive = the rest. The full list was thinned out, with actives kept by preference. Results with a measured potency or affinity are listed apart.

The compounds below were run against Dual specificity protein phosphatase 6 (Rattus norvegicus) (UniProt Q64346) (assay: MKP-3 phosphatase inhibitors, primary screen, biochemical, rat enzyme, in vitro (AID 425;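 also: plate controls were vehicle for no effect and reference inhibitor for full effect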)). Conditions: recombinant MKP-3 phosphatase activity, fluorescence; at 20 µM; stronger effect = higher value.
Dual specificity protein phosphatase 6 (Rattus norvegicus), sequence (Q64346 whole entry, looked up): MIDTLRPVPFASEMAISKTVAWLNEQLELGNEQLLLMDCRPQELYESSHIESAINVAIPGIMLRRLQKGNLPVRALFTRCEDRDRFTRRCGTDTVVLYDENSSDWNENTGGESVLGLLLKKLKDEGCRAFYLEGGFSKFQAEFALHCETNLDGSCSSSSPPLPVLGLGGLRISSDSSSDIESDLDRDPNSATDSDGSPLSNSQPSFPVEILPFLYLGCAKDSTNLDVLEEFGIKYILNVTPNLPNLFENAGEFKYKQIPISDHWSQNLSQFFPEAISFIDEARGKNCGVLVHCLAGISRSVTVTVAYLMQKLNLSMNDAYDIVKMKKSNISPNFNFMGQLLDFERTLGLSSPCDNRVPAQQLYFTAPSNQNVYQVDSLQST

inhibition, inactive:
Oc1oc(-c2ccccc2)nc1C=Nc1ccc(Cl)c2cccnc12 3.9%
O=C(O)CC(NC(=O)C(c1ccccc1)c1ccccc1)c1ccco1 (centres undefined) -9.2%
O=C(Nc1ccc(Cl)c(-c2nc3ccccc3[nH]2)c1)c1cc2ccccc2o1 5%
Oc1ccc(/C=N/N=C/c2ccc(O)c(O)c2)cc1O 1.8%
CCc1ccc(C=NC23CN4CN(CN(C4)C2)C3)s1 -1.3% and -8.8%
CCOc1ccc(N(CC(=O)NCc2ccc(OC)cc2)S(=O)(=O)c2ccc(Br)cc2)cc1 -0.5%
C=CCN1C(=O)/C(=C\c2ccc(-c3ccc([N+](=O)[O-])cc3)o2)C(=O)NC1=S 25.4%
O=C1CC(c2cccs2)CC2=C1C(c1ccsc1)Nc1ccccc1N2 (centres undefined) -0.1%
O=C1c2ccc(-c3nc4ccccc4c(=O)o3)cc2C(=O)N1c1ccc(I)cc1 -0.1%
CN(C)C1=C/C(=N/S(=O)(=O)c2ccccc2)c2ccccc2C1=O 13.9%
CN1CCN(CCCn2cnc3c(=O)oc4ccccc4c32)CC1 -0.6%
COc1ccc(NC(=O)C2CCC(C)(C(=O)O)C2(C)C)cc1 (centres undefined) -6.7%
O=C1/C(=C/c2ccco2)N2CCC1CC2 -0.8%
O=C(c1ccccc1)c1cc(Cl)ccc1N=Cc1ccc([N+](=O)[O-])s1 0.8%
c1ccc(-c2noc(C34CC5CC(CC(C5)C3)C4)n2)nc1 -5.1%
O=[N+]([O-])c1cccc2c1NC(c1ccccc1F)C1CC=CC21 (centres undefined) 2.2%
CCSc1nc(N)c2c3c(sc2n1)COC(C)(CC)C3 (centres undefined) 3.9%
Nc1cc(S(=O)(=O)O)cc2cccc(S(=O)(=O)O)c12 -2%
Cc1ccc(S(=O)(=O)NC(=O)N2CCc3ccccc32)cc1 4.5%
O=[N+]([O-])c1cc(N=Cc2ccc(Br)s2)ccc1Cl 0.8%
COc1ccc([N+](=O)[O-])cc1NC(=O)c1ccc(N(C)C)cc1 1.4%
CCOC(=O)CSc1nnc(Cn2nnc(-c3ccccc3)n2)n1C 0.9%
O=C(Nc1ccc2nn(-c3ccccc3)nc2c1)c1cc(I)ccc1Cl 3.4%
CCOc1cc(C(=O)Nc2ccc(Br)cc2F)cc(OCC)c1OCC 5.8%
O=c1/c(=C/c2ccc(-c3ccccc3)o2)sc2nc3ccccc3n12 -5.1%
COc1ccc(S(=O)(=O)Nc2ccc(C)c(Cl)c2)cc1OC 3.1%
COC(=O)c1c(N=CN(C)C)c(C#N)c(C)n1-c1ccccc1 4.3%
Cc1ccc(C(=O)Nc2ccc(N3CCOCC3)c(Cl)c2)cc1C 5.9%
O=C(O)CCCCCN1C(=O)/C(=C\c2ccc(-c3ccc(Cl)c(Cl)c3)o2)SC1=S 1.8%
Cc1cc(N2C(=O)NC(=O)/C(=C\c3ccc(N(C)C)o3)C2=O)ccc1Br 2.1%
O=[N+]([O-])c1cccc2c1NC(c1ccc(F)cc1)C1CC=CC21 (centres undefined) -0.5%
COc1ccc(NC(=O)CN(c2ccc(C)cc2)S(=O)(=O)c2ccc(SC)cc2)cc1OC 0.5%
O=C(NCC1CCCO1)c1cnn2c1NC(c1ccco1)CC2C(F)(F)F (centres undefined) -1.8%
O=C(O)c1cc(O)ccc1NC(=O)C(c1ccccc1)c1ccccc1 4.4%
CCOC(=O)CNC(=S)Nc1ccc(F)cc1 1.8%
O=C1c2cccnc2-c2ncccc21 6.6%
O=C(COc1ccc(Cl)cc1)Nc1nc(-c2ccc(Cl)cc2)cs1 2.6%
CCOc1ccc(NC(=O)CSC(N)=O)cc1 -0.4%
C=C(C)Cn1c(SCC(=O)NN)nnc1-c1ccc(Br)cc1 2.7%
CCn1c(SCC(=O)N/N=C/C=C/c2ccccc2)nc2ccccc21 1.5%
Brc1ccc(/C=N/n2c(-c3ccccc3)nnc2-c2ccccc2)cc1 -2.7%
Cc1ccc2c(c1)C1C=CCC1C(c1ccccc1[N+](=O)[O-])N2 (centres undefined) 7%
COc1ccccc1CNC(=O)c1ccc(NC(C)=O)cc1 2.6%
COc1cc(C(=O)NC(NC(=S)Nc2ccc(C(C)=O)cc2)C(Cl)(Cl)Cl)cc(OC)c1OC (centres undefined) 3.5%
Cc1ccc(NC(=O)Cn2nc(C)c3ccccc3c2=O)cc1F -2.5%
O=C1c2ccccc2-c2onc3c(Cl)cc(Sc4ccccc4)c1c23 3.9%
CCCCOC(=O)c1ccc(NC(=O)c2cncc(Br)c2)cc1 2.8%
Cc1cc(NC(=O)CSc2ccc(-c3nc4cc(C)c(C)cc4[nH]3)cn2)no1 0.6%
O=C(Cn1nc(Cc2cccnc2)c2ccccc2c1=O)Nc1ccc2c(c1)OCO2 -0.1%
CCc1c(C)c2ccc(OCc3ccccc3)c(C)c2oc1=O 3.5%
O=C(CSC(=S)N1CCOCC1)c1ccc([N+](=O)[O-])cc1 2.2%
O=C(NCC1CCCO1)c1cc2nc(-c3ccc(F)cc3)cc(C(F)(F)F)n2n1 (centres undefined) 2.8%
CC(=O)Nc1ccc(S(=O)(=O)/N=C2/NC(=O)CS2)cc1 -0.8%
NC(=S)n1[nH]c(-c2ccccc2)c(N=Nc2ccc(C(=O)O)cc2)c1=O -0.5%
Cc1c(N2C(=O)c3cccc([N+](=O)[O-])c3C2=O)c(=O)n(-c2ccccc2)n1C 1.8%
Clc1cccc(Nc2nc3c(s2)CCCC3)c1 0.9%
CC(=O)Nc1ccc(C(=O)NCc2ccccn2)cc1 1.3%
CCC(=O)Nc1c(C#N)c2nc3ccccc3nc2n1-c1ccc(C)cc1 1.4%
O=C1C=CC(=NS(=O)(=O)c2ccc(Cl)c([N+](=O)[O-])c2)C=C1 10.8%
CCSc1nnc(Cn2c(=O)sc3ccccc32)n1C 0.4%
CC(=O)/C(C1=C(C(C)(C)C)C(=O)C(=O)C(C(C)(C)C)=C1)=C(/C)O 6.5%
COc1cc(/C=N/NC(=O)Cc2nnc(N)s2)ccc1OCc1ccc(Cl)cc1Cl 0.3%
O=C1c2ccccc2-c2onc3ccc(N4CCCCC4)c1c23 10.8%
CCn1cc(C(=O)NC2CCCCCC2)c(=O)c2cc(S(=O)(=O)N3CCCCC3)ccc21 3.2%
O=c1c[n+]([O-])c2ccccc2n1OCc1ccccc1 0%
O=C1NN(c2ccccc2)C(=O)/C1=C/c1ccc(-c2ccccc2)o1 7.9%
O=C(CN1C(=O)/C(=C/c2ccccc2)SC1=S)Nc1cccc(Br)c1 2.3%
Oc1c(Br)cc(Br)cc1/C=N/c1ncn[nH]1 5.8%
C=CCN1C(=O)/C(=C\c2cc3c(cc2Br)OCO3)SC1=S 0.3%
O=C1C(=Cc2ccc(I)o2)C(=O)c2ccccc21 15.6%
Cc1cc(O)c2c(-c3ccccc3)cc(=O)oc2c1 -1.9%
CCOc1ccc(N(CC(=O)NCc2ccc(Cl)cc2)S(C)(=O)=O)cc1 -2.6%
Cc1ccc(C(=O)Nc2ccccc2C(=O)N2CC(C)OC(C)C2)cc1 (centres undefined) 1.8%
Cc1ccc(OCC(=O)N(Cc2ccc(N(C)C)cc2)C2CCS(=O)(=O)C2)cc1 (centres undefined) -8.2%
COc1ccc(/C=N/NC(=O)CCn2c3ccccc3c3ccccc32)cc1 0.1%
c1ccc(-c2nc(C3COc4ccccc4O3)cs2)cc1 (centres undefined) -4.2%
CCOC(=O)CNC(=O)CSc1nnc(Cn2cnc3ccccc32)n1C -4.9%
O=P(c1ccccc1)(c1ccccc1)C(O)c1ccco1 (centres undefined) 4.6% and -1.6%
CCN(CC)C(=O)CSc1nc2cccnc2n1-c1ccccc1OC -6.6%
CCN(CC)c1ccc(N=Cc2cccc(O)c2O)cc1 16.1%
COc1ccc(Cn2c3nc4ccccc4nc3c3c(=O)n(Cc4ccco4)c(C)nc32)cc1 8.3%
COc1ccc(/C=C/C(=O)Nc2ccc(C)c([N+](=O)[O-])c2)cc1OC -0.5%
O=C1NC(=O)N(c2ccccc2F)C(=O)/C1=C/c1ccc(OCc2cccc(C(=O)O)c2)cc1 0.8%

inhibition, active:
Cc1cccc(N2C(=O)/C(=C/c3ccccc3[N+](=O)[O-])SC2=S)c1 120%
Cc1ccc(C)n1-c1ccc(C(=O)O)c(O)c1 101%
CCn1cc(C(=O)NC2CCC(C)CC2)c(=O)c2cc(S(=O)(=O)N3CCCCC3)ccc21 (centres undefined) 56.1%
Cc1ccc(C)n1-c1ccccc1C(=O)O 72.7%
CC(=O)NN1C(=O)/C(=C/c2cc3c(cc2[N+](=O)[O-])OCO3)SC1=S 119%
O=C(c1ccccc1)c1ccc(N=Cc2ccc([N+](=O)[O-])s2)cc1 62.2%
Cc1cc(N2C(=O)NC(=O)/C(=C\c3ccc([N+](=O)[O-])o3)C2=O)ccc1Br 65.5%
Cc1nn(-c2ccccc2)c(C)c1Sc1ccc(Cl)cc1 74.7%
O=C1N=C(N=Nc2c(O)[nH]c3ccccc23)S/C1=C/c1ccc(Br)cc1 53.2%
C=CCN1C(=O)/C(=C\c2cc3c(cc2[N+](=O)[O-])OCO3)SC1=S 124%
Cc1ccc(C)n1-c1cc(C(=O)O)ccc1Cl 101%
